Experimental data published in PubChem BioAssay AID1159580 (chemical genetic matrix, 2015).
Among all 5,500 compounds or so, about 2,000 (36%) were called active. Another 18% or so got no clear call; they are omitted. Rule as the data show it: active = normalized growth mostly below about 0.91 (no sharp cut-off); inconclusive = no clear call, values can overlap the other calls; inactive = mostly above about 0.92. The list shows a part of the results.

Test: chemical genetic growth profiling, strain panel (AID 1159580);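 also: tested at 20 µM; growth read once vehicle control cultures reached saturation at 30 °C; 1 = growth at the plate median or of vehicle wells; lower values mean less growth of the strain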
Conditions: growth OD

Measured: normalized growth

CNC(=O)Oc1cccc2c1OC(C)(C)O2
inactive: S. cerevisiae deletion strains, locus YJR043C, strain POL32, stronger effect = lower value 1.01 | S. cerevisiae deletion strains, locus YJR075W, strain HOC1, stronger effect = lower value 1.01 | S. cerevisiae deletion strains, locus YKL009W, strain mrt4, stronger effect = lower value 1.02 | S. cerevisiae deletion strains, locus YKL068W, stronger effect = lower value 1 | S. cerevisiae deletion strains, locus YKL085W, strain MDH1 (second series), stronger effect = lower value 1 | S. cerevisiae deletion strains, locus YKL085W, strain MDH1, stronger effect = lower value 1 | S. cerevisiae deletion strains, locus YKL160W, strain elf1, stronger effect = lower value 0.994 | S. cerevisiae deletion strains, locus YKL190W, strain CNB1, stronger effect = lower value 1.02 | S. cerevisiae deletion strains, locus YKR001C, strain vps1, stronger effect = lower value 1.01 | S. cerevisiae deletion strains, locus YKR026C, strain gcn3, stronger effect = lower value 1 | S. cerevisiae deletion strains, locus YKR091W, strain srl3, stronger effect = lower value 1 | S. cerevisiae deletion strains, locus YLL001W, strain dnm1, stronger effect = lower value 0.992 | S. cerevisiae deletion strains, locus YLL026W, stronger effect = lower value 0.998 | S. cerevisiae deletion strains, locus YLL041C, strain sdh2, stronger effect = lower value 0.999 | S. cerevisiae deletion strains, locus YLR027C, strain aat2, stronger effect = lower value 0.99 | S. cerevisiae deletion strains, locus YLR039C, strain RIC1, stronger effect = lower value 1.1 | S. cerevisiae deletion strains, locus YLR058C, strain SHM2, stronger effect = lower value 1.02 | S. cerevisiae deletion strains, locus YLR102C, strain apc9, stronger effect = lower value 0.991 | S. cerevisiae deletion strains, locus YLR221C, strain rsa3, stronger effect = lower value 1 | S. cerevisiae deletion strains, locus YLR258W, strain gsy2, stronger effect = lower value 1 | S. cerevisiae deletion strains, locus YLR262C, strain YPT6 (second series), stronger effect = lower value 1.03 | S. cerevisiae deletion strains, locus YLR262C, strain YPT6, stronger effect = lower value 1.14 | S. cerevisiae deletion strains, locus YLR268W, strain sec22, stronger effect = lower value 0.998 | S. cerevisiae deletion strains, locus YLR320W, strain mms22, stronger effect = lower value 0.986 | S. cerevisiae deletion strains, locus YLR330W, strain CHS5, stronger effect = lower value 1.02 | S. cerevisiae deletion strains, locus YLR342W, strain FKS1 (second series), stronger effect = lower value 0.991 | S. cerevisiae deletion strains, locus YLR342W, strain FKS1, stronger effect = lower value 0.997 | S. cerevisiae deletion strains, locus YLR357W, strain rsc2, stronger effect = lower value 1.05 | S. cerevisiae deletion strains, locus YLR370C, strain arc18, stronger effect = lower value 1.01 | S. cerevisiae deletion strains, locus YLR371W, strain rom2, stronger effect = lower value 0.989 | S. cerevisiae deletion strains, locus YLR384C, strain iki3, stronger effect = lower value 1.01 | S. cerevisiae deletion strains, locus YLR418C, strain cdc73, stronger effect = lower value 0.9 | S. cerevisiae deletion strains, locus YML016C, strain PPZ1, stronger effect = lower value 1.02 | S. cerevisiae deletion strains, locus YML032C, strain rad52, stronger effect = lower value 0.992 | S. cerevisiae deletion strains, locus YML120C, strain ndi1, stronger effect = lower value 1.01 | S. cerevisiae deletion strains, locus YML124C, strain tub3, stronger effect = lower value 0.998 | S. cerevisiae deletion strains, locus YMR058W, strain fet3, stronger effect = lower value 0.999 | S. cerevisiae deletion strains, locus YMR078C, strain ctf18, stronger effect = lower value 0.99 | S. cerevisiae deletion strains, locus YMR125W, strain sto1, stronger effect = lower value 1 | S. cerevisiae deletion strains, locus YMR129W, stronger effect = lower value 0.996 | S. cerevisiae deletion strains, locus YMR205C, strain PFK2, stronger effect = lower value 0.976 | S. cerevisiae deletion strains, locus YMR223W, strain ubp8, stronger effect = lower value 0.985 | S. cerevisiae deletion strains, locus YMR231W, strain pep5, stronger effect = lower value 0.995 | S. cerevisiae deletion strains, locus YMR263W, strain SAP30, stronger effect = lower value 1.02 | S. cerevisiae deletion strains, locus YMR307W, strain GAS1, stronger effect = lower value 1.05 | S. cerevisiae deletion strains, locus YNL067W, strain RPL9B, stronger effect = lower value 1.02 | S. cerevisiae deletion strains, locus YNL071W, strain lat1, stronger effect = lower value 1 | S. cerevisiae deletion strains, locus YNL128W, strain TEP1, stronger effect = lower value 1.03 | S. cerevisiae deletion strains, locus YNL153C, strain GIM3, stronger effect = lower value 1.01 | S. cerevisiae deletion strains, locus YNL209W, strain ssb2, stronger effect = lower value 0.996 | S. cerevisiae deletion strains, locus YNL233W, strain BNI4, stronger effect = lower value 1.02 | S. cerevisiae deletion strains, locus YNL248C, strain rpa49, stronger effect = lower value 0.991 | S. cerevisiae deletion strains, locus YNL250W, strain rad50, stronger effect = lower value 0.997 | S. cerevisiae deletion strains, locus YNL271C, strain bni1, stronger effect = lower value 1 | S. cerevisiae deletion strains, locus YNL298W, strain CLA4, stronger effect = lower value 0.998 | S. cerevisiae deletion strains, locus YNL307C, strain MCK1, stronger effect = lower value 0.984 | S. cerevisiae deletion strains, locus YNL322C, strain KRE1 (second series), stronger effect = lower value 0.999 | S. cerevisiae deletion strains, locus YNL322C, strain KRE1, stronger effect = lower value 1.02 | S. cerevisiae deletion strains, locus YNR049C, strain mso1, stronger effect = lower value 1 | S. cerevisiae deletion strains, locus YNR052C, strain pop2, stronger effect = lower value 0.996 | S. cerevisiae deletion strains, locus YOL006C, strain TOP1, stronger effect = lower value 1.02 | S. cerevisiae deletion strains, locus YOL012C, strain htz1 1.24 | S. cerevisiae deletion strains, locus YOL147C, strain pex11, stronger effect = lower value 0.993 | S. cerevisiae deletion strains, locus YOR001W, strain rrp6, stronger effect = lower value 0.981 | S. cerevisiae deletion strains, locus YOR061W, strain CKA2, stronger effect = lower value 1.02 | S. cerevisiae deletion strains, locus YOR069W, strain VPS5, stronger effect = lower value 1.01 | S. cerevisiae deletion strains, locus YOR070C, strain gyp1, stronger effect = lower value 0.991 | S. cerevisiae deletion strains, locus YOR080W, strain dia2, stronger effect = lower value 1 | S. cerevisiae deletion strains, locus YOR083W, strain WHI5, stronger effect = lower value 1 | S. cerevisiae deletion strains, locus YOR106W, strain vam3, stronger effect = lower value 0.987 | S. cerevisiae deletion strains, locus YOR136W, strain idh2, stronger effect = lower value 0.983 | S. cerevisiae deletion strains, locus YOR144C, strain elg1, stronger effect = lower value 0.999 | S. cerevisiae deletion strains, locus YOR184W, strain ser1, stronger effect = lower value 1.01 | S. cerevisiae deletion strains, locus YOR265W, strain rbl2, stronger effect = lower value 1.01 | S. cerevisiae deletion strains, locus YOR270C, strain vph1, stronger effect = lower value 0.953 | S. cerevisiae deletion strains, locus YOR290C, strain snf2, stronger effect = lower value 0.959 | S. cerevisiae deletion strains, locus YOR316C, strain cot1, stronger effect = lower value 0.995 | S. cerevisiae deletion strains, locus YPL051W, strain arl3, stronger effect = lower value 0.997 | S. cerevisiae deletion strains, locus YPL055C, strain LGE1, stronger effect = lower value 1.03 | S. cerevisiae deletion strains, locus YPL078C, strain atp4, stronger effect = lower value 0.988 | S. cerevisiae deletion strains, locus YPL106C, strain sse1, stronger effect = lower value 1.08 | S. cerevisiae deletion strains, locus YPL240C, strain hsp82, stronger effect = lower value 1 | S. cerevisiae deletion strains, locus YPL241C, strain CIN2, stronger effect = lower value 1.02 | S. cerevisiae deletion strains, locus YPR119W, strain clb2, stronger effect = lower value 0.993 | S. cerevisiae deletion strains, locus YPR141C, strain kar3, stronger effect = lower value 0.993 | S. cerevisiae deletion strains, locus YPR163C, strain tif3, stronger effect = lower value 0.988 | S. cerevisiae deletion strains, locus YPR167C, strain met16, stronger effect = lower value 0.993 | S. cerevisiae deletion strains, strain wtn01, stronger effect = lower value 0.99 | S. cerevisiae strains, strain wild type, stronger effect = lower value 1.01
